# JMJD2A Tudor inh: inhibitors of human JMJD2A Tudor domain; O75164; AlphaScreen JMJD2A-Tudor / H3K4me3 peptide binding; Potency, µM (highest dose often 114 µM), for inactives: at the highest dose activity change, negative = inhibition, most hits filed as inhibitors; 4.4% of 390,000 active; AID 504339; also: % is scaled to controls: 0 for no effect and ±100 for the full control effect; nearly all actives have a fitted effect of over 50% in size
# BAZ2B block: BAZ2B (human) inhibition | AlphaScreen BAZ2B-H3K14Ac peptide displacement | Potency, µM (series often up to 114 µM), for inactives: at the highest dose activity change, negative = inhibition, actives largely listed as inhibitors | 4.4% of 360,000 active; also: % is scaled to controls: 0 for no effect and ±100 for the full control effect; nearly all actives have a fitted effect of over 60% in size
#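 AlphaScreen luminescence quantifies BAZ2B engagement of H3K14Ac peptide; the protein and biotinylated peptide are both at 50 nM final, buffer PBS pH 7.4 with 0.01% Tween-20, all steps at room temperature.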
# G9a inh: G9a (human) methyltransferase inhibition; Q96KQ7; G9a H3K9 monomethylation, AlphaScreen, 2 h; Potency, µM (series often up to 102 µM), without a hit: top-dose activity, negative = inhibition, most hits filed as inhibitors; 8.8% of 350,000 active; also: % is scaled to controls: 0 for no effect and ±100 for the full control effect; nearly all actives have a fitted effect of over 75% in size
#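 Step 1: enzyme (final 20 nM) with compound, 15 min RT. Step 2: substrate peptide 500 nM and SAM 20 uM, 2 h RT. Step 3: anti-H3K9me1 antibody and AlphaScreen beads, 10 min, then plate read.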
# L3MBTL1 block: blocks human L3MBTL1. AlphaScreen L3MBTL1–H3K9me1 peptide binding. Q9Y468. 0.66% of 230,000 active. Potency, µM (titrated, usually from 57.1 µM), inactives show at the top dose activity, negative = inhibition, usual class: inhibitors; also: % is scaled to controls: 0 for no effect and ±100 for the full control effect; nearly all actives have a fitted effect of over 60% in size
#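 Read-out is AlphaScreen signal from streptavidin donor and nickel chelate acceptor beads (10 ug/mL final each) bridging L3MBTL1 (50 nM) and biotinylated K9-monomethylated H3(1-15) peptide (75 nM), after 30 min compound exposure at room temperature.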
# HP1b chromo inh: inhibitors of HP1-beta chromodomain binding to methylated histone tails | P83916 | AlphaScreen HP1-beta / biotin-H3K9me3 peptide binding | Potency, µM (doses to about 114 µM), for inactives: at the highest dose activity change, negative = inhibition, actives largely listed as inhibitors | 0.56% of 390,000 active; also: nearly all actives have a fitted effect of over 70% in size
#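 Compound inhibition of the preformed complex between 50 nM HP1-beta and 50 nM biotinylated H3K9me3 peptide was read by AlphaScreen. Buffer was PBS pH 7.4 with 0.01% Tween-20. Incubations ran 30 min at room temperature, with 10 ug/mL donor/acceptor beads.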
# Numbers without * were called inactive; ? = inconclusive; / = no result given; [ ] = another dose, or the depositor's remark. The list is not random: actives were taken first. Their share in the collection is about 11%. Calls follow the shape of the dose curve; as a rule, active = well fitted inhibition curve with a large enough effect; inconclusive = small, poorly fitted or top-dose-only effect; inactive = no such curve, though single readings can be large or run the other way. Potency is read from the fitted curve at half-maximal effect.
SMILES,JMJD2A Tudor inh,BAZ2B block,G9a inh,L3MBTL1 block,HP1b chromo inh
Cc1ccc(/C=C2\SC(=S)N(Cc3ccccc3)C2=O)o1,14µM*,?,?,-7%,-21%
Nc1nc(-c2ccc(Oc3ccccc3)cc2)c(CC(=O)O)s1,-22%,-24%,32µM*,/,15%
COc1ccc(Cn2c(SCc3ccc(C(=O)NC(C)c4ccccc4)cc3)nc3cccnc32)cc1 (stereo not drawn),-13%,2%,-2%[59 µM],/,27%
COc1cccc(CNCc2cccn2-c2nnc(N3CCN(c4ccccc4)CC3)s2)c1,50µM*,?,?,/,-23%
CC(C)(CC(=O)O)CC(=O)NNc1ncccc1C#N,-6%,-31%,?,/,51%
Cc1cc(C)c(S(=O)(=O)N(CC(=O)O)CC(=O)O)c(C)c1,?,14%,22µM*,/,13%
CC(=O)c1cccc(NC(=O)CN2CCN(Cc3ccccc3)CC2)c1,0.79µM*,?,7.1µM*,-8%,?
CCOC(=O)c1c(NC(=O)CSc2cccc[n+]2[O-])sc(C(=O)Nc2ccccc2)c1C,-3%,0%,45µM*,-12%,33%
c1ccc(COc2ccc(OCCCCN3CCCC3)cc2)cc1,1.4µM*,56µM*,22µM*,?,?
COc1ccc(N/C=C2\C(=O)CCc3c2oc2cc(Cl)c(O)c(Cl)c32)cc1,-36%,-37%,40µM*,0%,-14%
CNC(C)C(=O)NC(C(=O)N1CCCC1C(=O)NNc1ccccc1)C(C)C (stereo not drawn),?,?,16%[2.33 µM],-11%,20%
COc1ccc(CN(C)c2ccc(-c3nc(-c4ccc(OC)c(OC)c4)no3)cc2[N+](=O)[O-])cc1,-18%,-5%,-6%[59 µM],/,29%
COc1ccc(-n2c(-c3ccc(F)cc3)cn3c4c(=O)n(C)c(=O)n(C)c4nc23)cc1,-4%,-15%,0%[59 µM],/,27%
O=C(O)/C=C\C(=O)Nc1ccccc1C(=O)N1CCN(c2ccc(Cl)cc2)CC1,?,-30%,-32%[2.33 µM],/,29%
O=C(c1ccc(F)cc1)N1CCN(Cc2ccccc2Br)CC1,25µM*,?,10µM*,6%,?
CCN(CC)C(=O)c1sc(N)c(C#N)c1C,-5%,16%,?,0%,-4%
COc1ccc(S(=O)(=O)c2c(Nc3cccc(C)c3C)sc(C(=O)c3ccccc3)c2N)cc1,-25%,-19%,-4%[59 µM],/,24%
Cc1c(C#N)c(O)[nH]c(=O)c1N=Nc1ccc(Br)cc1C(=O)O,?,?,45µM*,/,-5%[57 µM]
Cc1oc(-c2ccc(C(=O)Nc3cccc(C(F)(F)F)c3)cc2)nc1CSc1ccccc1,-14%,-15%,-1%[59 µM],/,26%
COc1cccc(-c2csc(NC(=O)Oc3ccccc3)n2)c1,89µM*,?,-2%,-14%,?
S=c1[nH]c2cc(Cl)ccc2s1,?,-1%[57.1 µM],1.8µM*,-2%,-9%
COc1ccc(CC(=O)N/N=C\c2cc(Br)c(O)c(Br)c2)cc1,-15%,-25%,?,-2%,17%
COCCNC(=S)Nc1ccc2nc(N3CCN(C)CC3)cc(C)c2c1,-23%,-17%,?,/,15%
O=C(NC1CCCc2ccccc21)c1ccc2c(c1)sc1nc(-c3ccccc3)cn12 (stereo not drawn),-10%,-19%,-1%[59 µM],/,34%
CC(C)c1cc(CN2C(C)COCC2C)cc(C(C)C)c1O (stereo not drawn),-26%,/,/,/,9%
CCOC(=O)c1c(C)c(-c2ccccc2)n(CC(=O)Nc2cccc(C)c2C)c1C,-16%,-3%,1%[59 µM],/,22%
